Measured values from PubChem BioAssay AID720566 (Broad Institute, 2013).
Entries with a potency or affinity are not part of this list. Active and inactive are the calls of the source.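 Rule for the calls: active = in all runs, an absorbance decrease of 25% or more of the average positive control decrease; inconclusive = runs conflict, with both active and inactive results; inactive = all runs inactive, opposite-direction effects included.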

Each compound was assayed against Protein disulfide-isomerase A6 (Homo sapiens) (UniProt Q15084) (assay: reduced insulin turbidity driven by ERp5 (PDIA6) – biochemical, absorbance 650 nm, cherry-picked samples, dose response (AID 720566;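 note: negative values mean less insulin aggregation so ERp5 inhibition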)). Details: Recombinant ERp5 insulin aggregation; series mostly up to 35 µM.
Chain of Protein disulfide-isomerase A6 (Homo sapiens) (Q15084 whole entry, looked up): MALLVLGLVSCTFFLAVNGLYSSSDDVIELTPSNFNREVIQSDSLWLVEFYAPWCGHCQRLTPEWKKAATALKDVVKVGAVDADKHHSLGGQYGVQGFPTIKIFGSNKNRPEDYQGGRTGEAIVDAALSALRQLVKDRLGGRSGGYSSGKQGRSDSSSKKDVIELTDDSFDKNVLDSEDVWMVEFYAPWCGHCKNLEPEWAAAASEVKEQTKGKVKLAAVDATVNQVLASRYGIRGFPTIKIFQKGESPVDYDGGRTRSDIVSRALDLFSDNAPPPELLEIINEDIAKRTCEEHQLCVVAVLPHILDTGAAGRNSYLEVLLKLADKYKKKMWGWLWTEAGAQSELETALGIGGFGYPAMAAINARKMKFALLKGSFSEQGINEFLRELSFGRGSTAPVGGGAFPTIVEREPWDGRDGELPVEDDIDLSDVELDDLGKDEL

Question: With `CCCNC(=O)C[C@H]1CC[C@@H]2[C@@H](COc3ccc(NC(=O)c4ccccc4)cc3C(=O)N2C)O1` as the compound, how does the outcome read?
Answer: inactive

Question: `CC(=O)Nc1ccc2c(c1)C(=O)N(C)[C@@H]1CC[C@@H](CC(=O)NCC3CC3)O[C@H]1CO2` was tested. Which outcome did it give?
Answer: inactive

Question: How did the outcome turn out when `Cc1ccc(S(=O)(=O)C=CS(=O)(=O)c2ccc(C)cc2)cc1` was run?
Answer: inactive

Question: With `Cc1ccc2nc(-c3cccc(Br)c3)c(Cc3cccc(Cl)c3)n2c1` as the compound, how does the outcome read?
Answer: inactive

Question: With `CC(=O)Nc1ccc2c(c1)C(=O)N(C)[C@H]1CC[C@@H](CC(=O)NCC3CC3)O[C@H]1CO2` as the compound, how does the outcome read?
Answer: inactive

Question: How did the outcome turn out when `Cc1cc2occ(CC(=O)NNC(=O)c3ccccc3)c2cc1C` was run?
Answer: inactive

Question: For `CC(C)C(NC(=O)c1ccc(F)cc1)C(=O)N1CCOCC1` (stereo unspecified), which outcome is on record?
Answer: inactive

Question: For `CCC(=O)Nc1ccc2c(c1)OC[C@H](C)N(Cc1cccnc1)C[C@H](C)[C@H](OC)CN(C)C2=O`, which outcome is on record?
Answer: inactive

Question: How did the outcome turn out when `CC(C)NC(=O)N(C)C[C@@H]1Oc2ncc(-c3cc4ccccc4o3)cc2C(=O)N([C@H](C)CO)C[C@@H]1C` was run?
Answer: inactive

Question: With `COc1ccc(S(=O)(=O)Nc2ccc3c(c2)C(=O)N([C@H](C)CO)C[C@H](C)[C@H](CN(C)C(=O)Nc2ccccc2)O3)cc1` as the compound, how does the outcome read?
Answer: inactive

Question: How did the outcome turn out when `COc1ccc(NC(=O)N(C)C[C@@H]2Oc3ccc(NC(=O)Nc4ccc(F)cc4)cc3CC(=O)N([C@@H](C)CO)C[C@@H]2C)cc1` was run?
Answer: inactive

Question: With `C[C@@H]1CN([C@H](C)CO)C(=O)c2cccc(NS(=O)(=O)c3ccc(Cl)cc3)c2O[C@@H]1CN(C)Cc1ccc(C(F)(F)F)cc1` as the compound, how does the outcome read?
Answer: inactive

Question: With `COc1ccc2c3c([nH]c2c1)[C@@H](CO)N(C(=O)c1ccc(F)cc1)CC31CCN(C(=O)Nc2cccc(F)c2)CC1` as the compound, how does the outcome read?
Answer: inactive

Question: Which outcome does the source give for `COc1ccc2c3c([nH]c2c1)[C@H](CO)N(C(=O)c1ccc(F)cc1)CC31CCN(C(=O)Nc2cccc(F)c2)CC1` here?
Answer: inactive

Question: Which outcome does the source give for `C[C@@H]1CN([C@@H](C)CO)C(=O)c2cc(C#CC3CCCCC3)cnc2O[C@@H]1CN(C)S(=O)(=O)c1ccccc1` here?
Answer: inactive

Question: Which outcome does the source give for `C[C@H](CO)N1C[C@H](C)[C@H](CN(C)S(=O)(=O)c2cn(C)cn2)Oc2ncc(C#Cc3ccccc3)cc2C1=O` here?
Answer: inactive

Question: Which outcome does the source give for `CN(C)C(=O)C[C@@H]1C[C@@H]2c3cc(NS(C)(=O)=O)ccc3O[C@@H]2[C@H](CO)O1` here?
Answer: inactive

Question: For `C[C@H]1CN([C@@H](C)CO)C(=O)c2cc(-c3cccc(C#N)c3)cnc2O[C@@H]1CN(C)Cc1cncnc1`, which outcome is on record?
Answer: inactive

Question: With `CCCNC(=O)C[C@H]1C[C@@H]2c3cc(NC(=O)CC4CC4)ccc3O[C@@H]2[C@@H](CO)O1` as the compound, how does the outcome read?
Answer: inactive

Question: `CCCNC(=O)C[C@@H]1C[C@H]2c3cc(NC(=O)CC4CC4)ccc3O[C@H]2[C@H](CO)O1` was tested. Which outcome did it give?
Answer: inactive

Question: `C[C@H](CO)N1C[C@H](C)[C@H](CN(C)C(=O)CCC(F)(F)F)OCCCC[C@H](C)Oc2ccc(NS(=O)(=O)c3ccc(Cl)cc3)cc2C1=O` was tested. Which outcome did it give?
Answer: inactive
